Source: PubChem BioAssay AID2762 (National Center for Advancing Translational Sciences (NCATS), 2010)
Inconclusive results are not listed. Active and inactive are the calls of the source. Calls follow the shape of the dose curve; as a rule, active = well fitted inhibition curve with a large enough effect; inconclusive = small, poorly fitted or top-dose-only effect, or effect the other way; inactive = no such curve, though single readings can be large or run the other way.

target: Nuclear receptor ROR-gamma (Mus musculus) (UniProt P51450); experiment: Concentration response confirmation assay for inhibitors of ROR gamma transcriptional activity; details: Drosophila S2 Gal4-RORgamma UAS-luciferase, 20 h; series mostly up to 46.1 µM
Outline: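 Drosophila Schneider cells stably carrying a metallothionein-driven Gal4 DBD–ROR gamma fusion and a UAS-Photinus luciferase reporter were exposed to compound for 1 hr, then induced with copper sulfate (700 uM final) for 20 hr at ambient temperature before luminescence reading.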

Sequence of Nuclear receptor ROR-gamma (Mus musculus) (P51450 whole entry, looked up, the tested form may be a part): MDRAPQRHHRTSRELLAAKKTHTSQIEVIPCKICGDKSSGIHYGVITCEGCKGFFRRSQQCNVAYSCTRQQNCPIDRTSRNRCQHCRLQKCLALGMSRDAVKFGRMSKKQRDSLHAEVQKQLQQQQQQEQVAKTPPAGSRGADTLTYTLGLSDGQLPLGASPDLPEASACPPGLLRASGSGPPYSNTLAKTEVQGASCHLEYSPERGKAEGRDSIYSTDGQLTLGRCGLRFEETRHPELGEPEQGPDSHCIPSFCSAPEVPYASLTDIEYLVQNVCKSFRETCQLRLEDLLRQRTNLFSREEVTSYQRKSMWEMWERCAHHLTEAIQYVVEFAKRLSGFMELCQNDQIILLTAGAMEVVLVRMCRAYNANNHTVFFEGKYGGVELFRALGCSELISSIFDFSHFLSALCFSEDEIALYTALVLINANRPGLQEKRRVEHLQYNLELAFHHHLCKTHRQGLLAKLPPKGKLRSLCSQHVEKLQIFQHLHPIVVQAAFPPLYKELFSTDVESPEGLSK

Potency, inactive:
COc1ccc(C(=O)Nc2ccc(NC(=O)c3cccs3)cn2)cc1, Cc1cc(C)c(S(=O)(=O)NCCn2ccc3ccccc32)c(C)c1, O=C(O)/C=C/C(=O)Nc1ccccc1SC(F)(F)F, CCn1nc(C)c(CN2CCC(n3nccc3NC(=O)c3ccc4c(c3)OCO4)CC2)c1C, CCn1cc(C(=O)O)c(=O)c2cc(F)c(N3CCN(C(=S)NC(=O)c4ccccc4C)CC3)cc21, O=C(O)c1ccc(/C=N/n2cc(-c3ccccc3)[nH]c2=S)cc1, Cc1ccccc1NC(=O)CCN1CCN(C)CC1, Cc1ccc(-c2n[nH]c(=S)n2/N=C/C=C\c2ccccc2[N+](=O)[O-])cc1, COc1ccc(C(C#N)N2N=C(C)CC2c2ccccc2)cc1 (centres undefined), O=C(NC(=S)Nc1nc(-c2ccc(Br)cc2)cs1)c1cccnc1

Potency, active:
CCN1CCCc2cc(CN(CCN3CCOCC3)C(=S)Nc3ccc(C)cc3)ccc21 9960 nM, COc1ccc(OCC(=O)NNc2nc3ccccc3s2)cc1 14100 nM, S=c1[nH]c(-c2ccc(Br)cc2)cn1CCc1ccccc1 9960 nM, Cc1cc(NCc2ccccn2)n2ncc(-c3ccc(Cl)cc3)c2n1 199 nM, Cc1nn(-c2ccccc2)c(C)c1C(=O)Nc1nnc(-c2ccco2)o1 996 nM, Cc1cc(C)nc(-n2nc(C)cc2NC(=O)c2ccc(F)cc2F)n1 996 nM, CNc1cc(C(F)(F)F)nc(-c2ccccn2)n1 3970 nM, COc1cccc2cc(-c3n[nH]c(=S)n3C)oc12 15800 nM, Cc1ccc2nc(-c3ccc(NC(=O)COC(=O)c4ccc([N+](=O)[O-])o4)cc3)sc2c1 315 nM, CC(C)(C)S(=O)(=O)c1cnc2c(-c3ccc(Cl)cc3)cnn2c1N 4450 nM, S=c1[nH]nc(-c2ccc(Br)cc2)n1-c1ccc2c(c1)OCCO2 1580 nM, Clc1ccccc1/C=N/NC1=Nc2cccc3cccc1c23 199 nM, COc1ccc(C(=O)Nc2nc3cc4c(cc3s2)OCCO4)c(OC)c1 62.8 nM, CC(C)(C)c1ccc(-c2noc(CCC(=O)Nc3cccnc3)n2)cc1 99.6 nM, COc1ccc(C(=O)/C=C/c2ccc(OC)cc2OC)c(O)c1 888 nM, O=C(NC(=S)Nc1nc(-c2ccccc2)cs1)c1cncc(Br)c1 3150 nM, CCc1ccc(-c2nc(CSCC(=O)NC3CC3)c(C)o2)cc1 3970 nM, CCOC(=O)c1sc(NC(=O)c2cc3c(s2)CCC(C)C3)nc1C (centres undefined) 99.6 nM, CCOc1ncccc1C(=O)OCC(=O)Nc1ccc(-c2nc3ccc(C)cc3s2)cc1 396 nM
